LMP1 NFkB inh: inhibitors of Epstein-Barr LMP1-induced NF-kappaB reporter. inhibition, % at 12.5 µM. AID 504558. 0.69% of 350,000 active. LMP1-induced NF-kappaB luciferase reporter cells, luminescence; in the data active = inhibition above about 41%;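 also: 0% = neutral control wells and 100% = reference inhibitor control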
Shn3 3UTR inh: Schnurri-3 reporter inhibition in Clone20 osteoblasts; Clone20 osteoblast Shn3 3'UTR firefly luciferase, 24 h; inhibition, % at 12.5 µM; 0.52% of 360,000 active; AID 588674;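 active = mean inhibition of at least 75% with every replicate also reaching 75%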;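 also: 0% = median of neutral control wells and 100% = pilot-screen positive control compound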
LGR2 antag: blocks bursicon-induced cAMP signaling via Drosophila LGR2 | HEK293 LGR2, CRE-luciferase, bursicon-stimulated, 4 h | inhibition, % at 9.99 µM | 0.35% of 380,000 active | AID 720647;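 active = drop in luminescence signal, shown as inhibition above about 50% in the replicate tests, limit read from the data, passing the limit was not always enough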;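 also: agonist challenge used bursicon conditioned medium at about half maximal strength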
EWS-Fli block: EWS/Fli transcriptional activity inhibition. A673 NR0B1-luciferase reporter, viability-normalised. inhibition, % at 12.6 µM. 0.67% of 350,000 active. AID 651661;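 active = mean inhibition of at least 50% after viability correction, with every replicate also passing that limit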;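 also: firefly luciferase signal divided by Alamar Blue viability fluorescence both relative to DMSO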
PAX8 reporter: inhibitors of PAX8 transcriptional activity in RMG-I cells | 1.2% of 360,000 active | RMG-I TPO-luciferase reporter, SteadyGlo, 24 h | inhibition, % at 12.6 µM | AID 652154;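 active = mean replicate inhibition at least 60% with every replicate also reaching 60%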;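 also: luciferase light reporting Pax8 driven TPO promoter activity; plate controls were median of neutral control wells for no effect and mitoxantrone controls for full effect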
TRPM1 prom inh: MITF TRPM1 promoter inhibition in SK-MEL-5 cells; SK-MEL-5 TRPM1 promoter luciferase, 24 h; inhibition, % at 12.5 µM; 0.83% of 330,000 active; AID 488899;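 active = mean inhibition across replicates of 60% or more, whatever share of single replicates reaches that level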
An asterisk follows results filed as active. This is a sample that favours compounds with a hit; in the whole collection about 2.2% have one here.

CC(=O)N(Cc1c(C)nn(-c2ccccc2)c1Cl)c1ccc(Cl)cc1 was read as LMP1 NFkB inh 7, Shn3 3UTR inh 17, PAX8 reporter -6 and TRPM1 prom inh -1.
For C[C@H](CO)N1C[C@H](C)[C@H](CN(C)S(=O)(=O)c2ccc(Cl)cc2)OCCCC[C@H](C)Oc2ccc(NS(=O)(=O)c3cccs3)cc2C1=O the results were LGR2 antag 42, EWS-Fli block 6 and PAX8 reporter 67*.
For Cc1ccc(S(=O)(=O)N(C)C[C@@H]2Oc3cc(C4=CCCC4)ccc3S(=O)(=O)N([C@H](C)CO)C[C@@H]2C)cc1 the results were LGR2 antag -13, EWS-Fli block 6 and PAX8 reporter 67*.
For C[C@H](CO)N1C[C@H](C)[C@H](CN(C)CC2CC2)OCCCC[C@H](C)Oc2ccc(NC(=O)Nc3cccc4ccccc34)cc2C1=O the results were LGR2 antag 9, EWS-Fli block 7 and PAX8 reporter 0.
C[C@@H]1CCCCO[C@@H](CN(C)Cc2ccc3c(c2)OCO3)[C@H](C)CN([C@@H](C)CO)C(=O)c2cc(NC(=O)CCCN(C)C)ccc2O1 was read as LGR2 antag -17, EWS-Fli block -7 and PAX8 reporter -4.
`O=C(Nc1nncs1)c1cc2c(s1)CCC2` gave LMP1 NFkB inh -15, Shn3 3UTR inh -77, LGR2 antag -10, EWS-Fli block -59, PAX8 reporter -59 and TRPM1 prom inh -73.
O=C(N/N=C/c1ccc(Cl)cc1)c1cc(-c2cccnc2)nc2ccccc12 was read as LMP1 NFkB inh -17, Shn3 3UTR inh -19, LGR2 antag -12, EWS-Fli block 52*, PAX8 reporter 13 and TRPM1 prom inh 19.
Screening O=C1NC(c2cccc3ccccc23)Nc2ccc(Cl)cc21 (configuration not stated) returned LMP1 NFkB inh -2, Shn3 3UTR inh 26, LGR2 antag -13, EWS-Fli block 38, PAX8 reporter 71* and TRPM1 prom inh 42.
COc1ccc(C=CC(=O)c2ccc([N+](=O)[O-])cc2)cc1 was read as LMP1 NFkB inh 7, Shn3 3UTR inh 19, LGR2 antag -5, EWS-Fli block -9, PAX8 reporter -20 and TRPM1 prom inh 5.
Screening COc1cccc(S(=O)(=O)N(C)C[C@@H]2Oc3cc(C4=CCCC4)ccc3S(=O)(=O)N([C@@H](C)CO)C[C@H]2C)c1 returned LGR2 antag 16, EWS-Fli block 22 and PAX8 reporter 20.
Screening C=CCNC(=O)[C@H]1[C@@H]2C(=O)O[C@@H](c3ccccc3)[C@@H](c3ccccc3)N2[C@@H](c2ccccc2OCCO)[C@]12C(=O)N(C(=O)OCCOC)c1ccccc12 returned EWS-Fli block 8 and PAX8 reporter 82*.
`O=C(c1ccc([N+](=O)[O-])cc1)N1CCN(Cc2ccccc2)CC1` gave LMP1 NFkB inh 59*, Shn3 3UTR inh 4, LGR2 antag -19, PAX8 reporter 22 and TRPM1 prom inh -4.
Screening CCOc1ccc(NC(=O)CCCc2cc(-c3ccc(OCC)cc3)on2)cc1 returned LMP1 NFkB inh 18, Shn3 3UTR inh 12, PAX8 reporter -23 and TRPM1 prom inh 22.
COc1ccc(COC[C@@]23Oc4ccccc4[C@@H](NC(=O)N2C)[C@H]3CO)cc1 was read as EWS-Fli block 8 and PAX8 reporter 34.
Screening COC(=O)N(C)C[C@H]1OCc2cn(nn2)CCCC(=O)N([C@@H](C)CO)C[C@H]1C returned LGR2 antag -2, EWS-Fli block -5 and PAX8 reporter 2.
COc1ccccc1-c1ccc2c(c1)[C@H]1[C@H](CCN1C(=O)C1CCCC1)[C@H](CO)N2 was read as EWS-Fli block -4.
For CCCN1[C@H](CO)[C@H](c2ccc(C3=CCCC3)cc2)[C@H]1CN(C(C)=O)C1CCCC1 the results were LGR2 antag 5 and EWS-Fli block -2.
O=C(Nc1ccc(F)cc1)N1CCCCN2[C@H](CO)[C@H](c3ccc(-c4ccccc4F)cc3)[C@H]2C1 was read as EWS-Fli block 3 and PAX8 reporter 64*.
For C[C@@H]1CCCCO[C@@H](CN(C)S(=O)(=O)c2ccc(F)cc2)[C@H](C)CN([C@H](C)CO)C(=O)c2cc(NS(=O)(=O)c3ccc(Cl)cc3)ccc2O1 the results were LGR2 antag 14, EWS-Fli block 16 and PAX8 reporter 86*.
Screening C[C@H]1CCCCO[C@H](CN(C)S(=O)(=O)c2ccc(Cl)cc2)[C@@H](C)CN([C@@H](C)CO)C(=O)c2cc(NS(=O)(=O)c3cccs3)ccc2O1 returned LGR2 antag 4, EWS-Fli block 26 and PAX8 reporter 68*.
`Cc1ccc(C)c(N2CCN(C(=O)CCS(=O)(=O)c3ccc4c(c3)NC(=O)C(C)S4)CC2)c1` (configuration not stated) gave LMP1 NFkB inh 17, Shn3 3UTR inh 85, LGR2 antag 17, PAX8 reporter 62* and TRPM1 prom inh 31.
`C=C1C(=O)OC2/C=C(/C)CC/C=C(/C)CCC12` (configuration not stated) gave EWS-Fli block 2 and PAX8 reporter 98*.
CCCC#Cc1ccc([C@H]2[C@@H](CO)N3CCCCN(C(=O)NC4CCCC4)C[C@H]23)cc1 was read as LGR2 antag 20, EWS-Fli block 18 and PAX8 reporter 1.
Cc1ccc(S(=O)(=O)N(C)C[C@@H]2OCCCC[C@@H](C)Oc3ccc(NC(=O)Nc4ccccc4)cc3C(=O)N([C@@H](C)CO)C[C@@H]2C)cc1 was read as LGR2 antag 1 and EWS-Fli block 6.
Screening O=[N+]([O-])c1ccc(N/N=C/c2sc(N3CCOCC3)nc2-c2ccccc2)c(S(=O)(=O)Nc2ccccc2Cl)c1 returned LMP1 NFkB inh 35, Shn3 3UTR inh 87*, LGR2 antag inconclusive, PAX8 reporter 0 and TRPM1 prom inh 65*.
COc1ccc(S(=O)(=O)N2CCC(NC(=O)C3CCCCC3)CC2)cc1 was read as LMP1 NFkB inh 46*, Shn3 3UTR inh 6, LGR2 antag -11, EWS-Fli block 6, PAX8 reporter -2 and TRPM1 prom inh 1.
COC(=O)N/N=C/c1ccc([N+](=O)[O-])s1 was read as LMP1 NFkB inh -10, Shn3 3UTR inh 7, LGR2 antag -21, PAX8 reporter -3 and TRPM1 prom inh 23.
For CN1CCN(C(=O)C[C@@H]2CC[C@@H]3[C@H](COC[C@H](O)CN3S(=O)(=O)c3cccc(Cl)c3)O2)CC1 the results were LGR2 antag -8, EWS-Fli block 0 and PAX8 reporter -26.
C[C@H]1CN([C@@H](C)CO)C(=O)Cc2cc(NC(=O)CCCCCC(=O)Nc3ccccc3N)ccc2O[C@H]1CN(C)S(=O)(=O)c1ccc(Cl)cc1 was read as LGR2 antag 2, EWS-Fli block 43 and PAX8 reporter 8.
`Oc1ccccc1N=Nc1nc(-c2ccccc2)c(-c2ccccc2)[nH]1` gave LMP1 NFkB inh 84*, Shn3 3UTR inh 88*, LGR2 antag 42 and TRPM1 prom inh 80*.
Screening CNC(=O)C[C@H]1C(=O)N(c2ccc(OC)cc2)C[C@@H]1C returned LMP1 NFkB inh 6, Shn3 3UTR inh -10, LGR2 antag 1, EWS-Fli block -5 and PAX8 reporter 8.
